RE007 growth inh: less growth of the S. pombe RE007 Vpr strain; S. pombe RE007 Vpr strain, BacTiter-Glo ATP luminescence, 24 h; Potency, µM (titrated, usually from 92.2 µM), most hits filed as inhibitors; hit rate 0.21% among 360,000; AID 651644; active = well fitted falling curve with a large enough effect; inconclusive = small, poorly fitted or top-dose-only effect; inactive = no such curve, though single readings can be large or run the other way; note: nearly all actives have a fitted effect of over 50% in size
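Fission yeast RE007 carrying one integrated HIV-1 vpr copy, seeded at OD 0.01 in PMG+AL medium with 23 nL pinned compound. Grown 24 h at 30 degrees; viability read by BacTiter-Glo luminescence after 5 min.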
Pf growth 48h: inhibits P. falciparum growth in the first generation, 48 h; Potency, µM (series often up to 28.7 µM), hits mostly inhibitors; hit rate 5.9% among 310,000; P. falciparum luciferase growth in erythrocytes, 48 h; active = well fitted inhibition curve with a large enough effect; inconclusive = small, poorly fitted or top-dose-only effect, or another doubt; inactive = no such curve, though single readings can be large or run the other way
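Parasite viability was followed by luminescence of a genomically integrated firefly luciferase. Cultures held 0.1% parasitemia at 2% hematocrit (final), incubated under 5% CO2 at 37 C.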
SARS PLpro yeast: inhibitors of SARS-CoV papain-like protease in yeast. S. cerevisiae expressing SARS-CoV PLpro, growth rescue. Potency, µM (top dose mostly 32.9 µM), actives largely listed as activators. hit rate 0.19% among 330,000. AID 485353; note: nearly all actives have a fitted effect of over 55% in size
NS1 function inh: influenza NS1 inhibition; Potency, µM (titrated, usually from 46.1 µM); hit rate 0.4% among 270,000; AID 2326; note: actives are rising curves; nearly all actives have a fitted effect of over 50% in size
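In this qHTS, NS1 from influenza A is expressed in budding yeast, where it slows growth. Cells are switched from glucose to 2% galactose medium (pH 6.0, -URA), treated with compound, and growth recovery is read at OD600.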
Pf growth 96h: inhibits malaria parasite growth, 96 h | Potency, µM (doses to about 28.7 µM), most hits filed as inhibitors | hit rate 6.9% among 320,000 | P. falciparum luciferase reporter growth, 96 h | AID 504834; active = well fitted inhibition curve with a large enough effect; inconclusive = small, poorly fitted or top-dose-only effect, or another doubt; inactive = no such curve, though single readings can be large or run the other way
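Compounds incubated with erythrocytes infected by luciferase-expressing P. falciparum (2% hematocrit, 0.05% parasitemia final) for 96 hours, 37 C in 5% CO2. Growth inhibition scored as decreased luciferase luminescence.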
Of the large screens only hits and unclear results are named; the others gave an inactive call. An excerpt weighted towards active compounds, which were near 9.5% of everything screened. Unless noted, calls come from the whole dose curve.

O=C1NC(=S)N/C1=C/c1cccc([N+](=O)[O-])c1O	Pf growth 48h inconclusive, Pf growth 96h 1.85µM
COc1ccc(CC(=O)OCN2C(=O)c3ccccc3C2=O)cc1OC	none
COc1ccc(Nc2cc(C)nc(N3CCOCC3)n2)cc1	none
COc1ccc([C@@H]2[C@@H]3C(=O)N(C(C)(C)C)C(=O)[C@@H]3[C@]3(Cc4ccc(Cl)cc4)C(=O)N(c4cccc(F)c4)C(=O)N23)cc1	Pf growth 48h 5.86µM, Pf growth 96h 9.28µM (no result: NS1 function inh)
CCN1CCN(Cc2ccc(NC(=O)c3cc(NC(=O)c4cc(C)on4)cc(OC)c3)cc2C(F)(F)F)CC1	Pf growth 48h inconclusive, Pf growth 96h 0.52µM
Cc1cc(C)c(S(=O)(=O)Cc2ccccc2)c(Cl)n1	none
NCCSCCC(=O)O	none (no result: RE007 growth inh, Pf growth 48h, SARS PLpro yeast, Pf growth 96h)
Cc1nn(C(C)C(=O)NCCCN2CCCC2)c(=O)c2nn(-c3ccccc3)c(C)c12 (stereo unspecified)	Pf growth 96h inconclusive
C#CCNC(=O)C1=C[C@H](c2csc3ccccc23)C[C@H](OCc2ccc(CO)cc2)O1	Pf growth 48h inconclusive, Pf growth 96h inconclusive
Cc1nnc2n(C3CCCCC3)c(=O)c3c4c(sc3n12)CCC4	Pf growth 96h 3.29µM (no result: RE007 growth inh)
CCCC/C(C)=C/[C@@H](NP(=O)(c1ccccc1)c1ccccc1)c1ccccc1	Pf growth 48h inconclusive, Pf growth 96h 15µM
CC1Cc2cc(S(=O)(=O)N3CCC(C(=O)NCc4ccco4)CC3)ccc2N1C(=O)C1CCC1 (stereo unspecified)	Pf growth 48h 9.3µM, Pf growth 96h inconclusive
CCCCCCCCC(=O)NC(NC(=S)N1CCOCC1)C(Cl)(Cl)Cl (stereo unspecified)	Pf growth 48h inconclusive, Pf growth 96h inconclusive
Cc1cccc([C@H]2[C@@H]3C=CCC[C@@H]3C(=O)N2Cc2ccccc2)c1	none (no result: Pf growth 48h, NS1 function inh, Pf growth 96h)
COc1c2c(c(OC)c3ccccc13)[C@@]1(OC2)O[C@H](CCO)C[C@H](O)[C@H]1O	none (no result: Pf growth 48h, SARS PLpro yeast, NS1 function inh, Pf growth 96h)
CCOC(=O)CSc1nnc(-c2ccc3ncccc3c2)n1C	Pf growth 48h 11.7µM
CCCCN(C(=O)c1ccc(C)cc1)c1c(N)n(CCC)c(=O)[nH]c1=O	none
CC1=C(C(=O)Nc2ccc(CC(=O)NCc3ccccc3C)cc2)SCCO1	Pf growth 96h inconclusive
Cc1ccc(C)c(N2CCN(C(=O)CCCn3c(=S)[nH]c4cc5c(cc4c3=O)OCO5)CC2)c1	Pf growth 48h 12µM, Pf growth 96h inconclusive
O=C(Cc1ccccc1)Nc1ccc(NC(=O)c2ccco2)cc1Cl	NS1 function inh inconclusive, Pf growth 96h 9.3µM
O=C(c1cc(F)c(F)cc1Cl)N1CCN(S(=O)(=O)c2cccs2)CC1	none (no result: NS1 function inh)
C=CCNC(=O)/C(C#N)=C/c1c(N2CCN(c3cccc(Cl)c3)CC2)nc2c(C)cccn2c1=O	Pf growth 48h 8.3µM, Pf growth 96h inconclusive
COc1ccc(-c2csc3ncnc(N4CCN(c5cccc(Cl)c5)CC4)c23)cc1	Pf growth 48h inconclusive, Pf growth 96h 7.4µM
N/C(=N\c1nc(CSc2ccc(Cl)cc2)cc(=O)[nH]1)Nc1ccccc1C(F)(F)F	Pf growth 48h 13.1µM, Pf growth 96h inconclusive
CCN(Cc1ccccc1)c1ccc(/C=N/NS(=O)(=O)c2ccc(C)c([N+](=O)[O-])c2)cc1	SARS PLpro yeast inconclusive
CCN(CC)S(=O)(=O)c1ccc(O)c(NC(=O)c2cc(-c3cc(OC)c(OC)c(OC)c3)nc3ccccc23)c1	Pf growth 48h inconclusive, Pf growth 96h 1.17µM
CN(C)C(CNC(=O)CCNC(=O)c1ccc(Cl)cc1)c1ccco1 (stereo unspecified)	none (no result: SARS PLpro yeast, NS1 function inh)
NC1=NC[C@H](c2ccccc2)N1CCc1cc(C(F)(F)F)cc(C(F)(F)F)c1	Pf growth 48h 13µM, Pf growth 96h 3.7µM
CCOc1cc(/C=N/O)ccc1OCc1ccc(C)cc1	none
CNC(C)C#Cc1c(-c2cc(OC)c(OC)c(OC)c2)noc1C (stereo unspecified)	Pf growth 48h inconclusive, Pf growth 96h 15µM
O=C1CC/C=C\C[C@@H](CC(=O)N(CCO)Cc2ccccc2)C(=O)N2CCC[C@H]2CO1	none (no result: Pf growth 48h, NS1 function inh, Pf growth 96h)
N#Cc1cccc(S(=O)(=O)NCC(=O)OCC(=O)NCc2ccccc2)c1	none (no result: NS1 function inh)
O=C(CN(CC1CCCO1)C(=O)CNS(=O)(=O)c1ccc(Cl)cc1)NCc1ccco1 (stereo unspecified)	Pf growth 96h inconclusive
CC(=O)OC[C@H]1O[C@@H](O/N=C(\C)CCN2CCCCc3nc(C)c(C)cc32)[C@H](OC(C)=O)[C@@H](OC(C)=O)[C@@H]1OC(C)=O	none (no result: RE007 growth inh)

Compound activity: PubChem, National Center for Advancing Translational Sciences (NCATS)
